Results as given in PubChem BioAssay AID757 (NMMLSC, 2007).
The campaign covered roughly 190,000 compounds. About 520 (0.27%) were called active. Another 2% or so got no clear call; they are omitted. The full list was thinned out, with actives kept by preference. Unmarked numbers belong to inactive results.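 How the source made its calls: active means GTP binding activity at least 20 points away from the 100% control level, either lower or higher; inconclusive means compound flagged as likely green fluorescent, judged across all proteins; inactive means the rest.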

The compounds below were run against Ras-related C3 botulinum toxin substrate 1 (Homo sapiens) (UniProt P63000) (assay: compounds altering fluorescent GTP loading on wildtype Rac1 – biochemical, GST-Rac1 beads, flow cytometry, multiplex, primary screen (AID 757)). Settings: at 10 µM, actives lie on both sides, 0 = cold GTP competed, 100 = untreated.

SMILES	GTP binding activity (% of control)
CCCCCN1CC(O)=C(c2ccccc2)C1=N	104%
Cn1c(=NC(=O)c2ccc3c(c2)OCCO3)sc2cc(S(C)(=O)=O)ccc21	100%
COc1ccc(/C=N/Nc2ncnc3sc4c(c23)CCCC4)cc1O	77% (active)
CCOC(=O)CSC1=N/C(=C/c2ccc(-n3cncn3)cc2)C(=O)N1C(C)=O	96%
COc1ccccc1-c1noc(CSc2nc(C)cc(=O)[nH]2)n1	93%
COc1ccc(CC(NC(C)=O)C(=O)NC2CCN(C(=O)C3CC3)CC2)cc1OC (stereo not given)	101%
COc1ccc(C2(CNC(=O)Cc3ccc(OC)c(OC)c3)CCCC2)cc1	97%
COc1ccc2ccccc2c1CNc1nnnn1C	93%
CC1CC1C(=O)OCC(=O)c1c(N)n(C)c(=O)n(C)c1=O (stereo not given)	92%
CCCNC(=S)N1CCCC(c2nc3ccccc3[nH]2)C1 (stereo not given)	97%
COc1ccc(CC(NC(C)=O)C(=O)NC2CCN(C(=O)c3ccc(OC)c(OC)c3)CC2)cc1OC (stereo not given)	98%
CC(C)CCN1CCN(C/C=C/c2ccco2)CC1CCO (stereo not given)	94%
COc1cccc(NC(=O)c2ccc(S(=O)(=O)N(C)C)cc2)c1	104%
CCOC(=O)CCCN1CC(O)=C(c2nc3ccccc3s2)C1=N	102%
CN(C)/N=C/c1cn(-c2ccccc2)nc1-c1cccnc1	101%
O=C(Nc1ccccc1)N1CCN(C(=O)Nc2ccccc2)CC1	94%
CCC1SC(CC)C(=O)N(CC(=O)NC2CCCCC2)C1=O (stereo not given)	99%
CC(=O)c1ccc(-c2nnc(CCC(=O)N(C)Cc3cnc4ccccn34)o2)s1	92%
CN(Cc1ccccn1)Cc1nc(-c2ccc(Cl)cc2)no1	101%
O=C(CN1CCN(Cc2ccc(F)cc2Cl)C1=O)NCc1cccs1	99%
Cc1cc(C)cc(NC(=O)CSc2ccccc2)c1	95%
Cc1ccc(C(=O)CS(C)(=O)=O)cc1	101%
Cc1ccc(OCC(=O)NC(C)c2ccccc2)c([N+](=O)[O-])n1 (stereo not given)	98%
C/C(=N\OCC(=O)Nc1ccc(Br)cc1)c1cccs1	93%
COc1ccccc1NC(=O)CCSc1nnc(-c2ccc(O)cc2)o1	95%

SMILES	GTP binding activity (% of control)
CC(C)(C)NC(=O)NC(=O)COC(=O)Cc1ccc(Cl)cc1Cl	101%
COc1cc(NS(=O)(=O)c2ccc(NC(=O)c3ccc(S(=O)(=O)N4CCCCC4)cc3)cc2)ncn1	95%
O=C(NCCCN1CCOCC1)c1ccccc1NS(=O)(=O)c1ccc(Br)cc1	100%
Cc1cnc(C(=O)N2CCCC(C(=O)c3ccc(C(F)(F)F)cc3)C2)cn1 (stereo not given)	100%
COC(=O)C1=C(C)NC(=O)/C1=C/c1ccc(CNS(=O)(=O)c2ccc(C)cc2)o1	100%
COc1cccc(OCCCN2CCCCCC2)c1	95%
COC(=O)CC1=NN(c2ccccc2)C(=O)C1	101%
CNc1[nH]ncc1[N+](=O)[O-]	95%
O=C(Nc1cccc(CCc2ccccn2)c1)c1ccc(Cl)cc1	97%
COc1c(F)c(F)c(C(=O)O)c(Nc2ccccc2C)c1F	101%
O=S(=O)(NCc1ccccc1)c1ccc(S(=O)(=O)N2CCCC2)cc1	102%
Cc1ccc(N(C(=O)Cc2cccs2)C(C(=O)NCC2CCCO2)c2ccncc2)cc1 (stereo not given)	108%
Cc1cc(NC(=O)CN2C(=O)NC(CCc3ccccc3)C2=O)no1 (stereo not given)	100%
COc1ccc(C)cc1NC(=O)NCc1ccccn1	103%
CCN(CC)C(=O)CS(=O)CC(=O)Nc1cc(OCCOC)c(Cl)cc1Cl (stereo not given)	103%
O=C(/C=C/c1ccc(Cl)c([N+](=O)[O-])c1)c1cccnc1	78% (active)
O=c1/c(=C/c2ccc(CNS(=O)(=O)c3ccccc3)o2)sc2n1CCN=2	64% (active)
CC1CN(CCCOc2ccccc2-c2ccccc2)CC(C)O1 (stereo not given)	94%
Nc1[nH]c(=S)nc2nc(-c3ccccc3)c(-c3ccccc3)nc12	79% (active)
CSCC(NS(=O)(=O)c1ccc(C)cc1)C(=O)O (stereo not given)	104%
COc1ccc(OC)c(NC(=O)CN(Cc2ccc(Cl)cc2)S(C)(=O)=O)c1	97%
CCOC(=O)c1sc2nc(C)nc(Nc3ccc(OC)c(OC)c3)c2c1C	89%
CCn1cc(C(=O)Nc2cc(C)ccc2C)c(=O)c2ccc(C)nc21	100%
CCc1ccc(Oc2nc([N+](=O)[O-])nn2C)cc1	98%
Cc1cc(C)nc(/N=C2\NC(=O)CC(C(=O)O)N2c2ccc(Cl)cc2Cl)n1 (stereo not given)	96%

SMILES	GTP binding activity (% of control)
COc1ccc(S(=O)(=O)N2CCOCC2)cc1NC(=O)CSc1ncnc2ccccc12	93%
Oc1ccccc1C=NC1CCCCC1N=Cc1ccccc1O (stereo not given)	100%
CN(CC(=O)N1CCN(c2ccccc2)CC1)S(=O)(=O)c1cccs1	101%
Cc1ccc(NC(=O)CSc2nnc(CNC(=O)c3ccccc3F)o2)cc1	92%
O=C(NCCCn1ccnc1)C(=O)c1cn(CC(=O)N2CCCCCC2)c2ccccc12	100%
CCCSc1nc2[nH]ncc2c(=O)[nH]1	100%
Cc1cc(C)c2c(NC(=O)C3CC3)nn(C)c2n1	98%
CCC(CC)c1nnc(NC(=O)c2nn(C)c(=O)c3ccccc23)s1	96%
O=C(NCCCN1CCOCC1)c1ccc([N+](=O)[O-])cc1[N+](=O)[O-]	102%
Cc1cc(OCCCN2CCN(Cc3ccccc3)CC2)ccc1[N+](=O)[O-]	85%
COc1ccc(N2CCN(C(=O)C3CCN(S(=O)(=O)c4ccc(C)cc4)CC3)CC2)cc1	101%
COc1cc2c(cc1OC)CC1(CCCCC1)N=C2	102%
CC(=O)NC(Cc1ccc(F)c(F)c1)C(=O)NC1CCN(C(=O)c2ccc(C)cc2)CC1 (stereo not given)	103%
COc1ccc(-n2c(O)c(C=NCC(c3ccco3)N3CCCC3)c3ccccc3c2=O)cc1OC (stereo not given)	102%
COc1ccc(/C=N/NC(=O)CNC(=O)c2ccc(S(=O)(=O)N3CCCC3)cc2)c(OC)c1	98%
COCCNC(=S)N1CCC(NC(=O)C23CC4CC(CC(C4)C2)C3)CC1	104%
CC1(C)OC(=O)C(=CNC(CO)C(=O)O)C(=O)O1 (stereo not given)	100%
O=C(CCC(=O)NNc1nc2ccccc2c2nc(-c3ccccc3)nn12)NCCCN1CCCC1=O	96%
CC(NC(=O)COC(=O)c1ccc2c(c1)OCO2)c1ccccc1 (stereo not given)	101%
S=c1[nH]nc(/C=C/c2ccccc2)o1	93%
O=C(CSc1ccccc1)Nc1ccc(NC(=O)c2ccco2)cc1	101%
Cc1ccc(Cl)cc1NC(=O)c1ccccn1	90%
CCOc1ccc(N2CC(C(=O)NCCN3C(=O)S/C(=C\c4cccnc4)C3=O)CC2=O)cc1 (stereo not given)	95%
CCOc1ccc(S(=O)(=O)Nc2nccs2)cc1	94%
CC(=O)NCCC(=O)Nc1cc(S(=O)(=O)N2CCOCC2)ccc1N1CCOCC1	100%

SMILES	GTP binding activity (% of control)
CSc1nsc(SC)c1NC(=O)OC1CCCCC1	30% (active)
COc1cc(COCC(O)CN2CCN(Cc3ccc4c(c3)OCO4)CC2)cc(OC)c1OC (stereo not given)	102%
CC(=O)Cn1ncc(N2CCOCC2)c(Br)c1=O	95%
CN(c1ccc(OCC(=O)OCC(=O)Nc2cccc([N+](=O)[O-])c2)cc1)S(=O)(=O)c1ccc(F)cc1	101%
CN(CCN1CCOCC1)Cc1nc(-c2ccc3c(c2)OCO3)no1	98%
CC(=O)c1c(C)[nH]c(C(=O)Nc2cc(S(=O)(=O)N(C)C)ccc2C)c1C	97%
CC(C)NC(=O)c1ccc(Cl)cc1Cl	103%
CN(C)S(=O)(=O)c1ccc(NC(=O)N2CCOCC2)cc1	100%
CN1C(=O)/C(=C/c2ccc(C(=O)NC3CCCC3)cc2)Oc2ccccc21	99%
COc1ccc(Br)cc1/C=N/Nc1ccc(Cl)c(C(=O)O)c1	93%
c1ccc(-c2nnc(N3CCOCC3)c3ccccc23)cc1	97%
CCn1ccnc1CN(C)Cc1nc(-c2ccc3c(c2)OCO3)no1	99%
COc1cccc(-c2ccc(SCC(=O)N3CCN(c4ccccc4)CC3)nn2)c1	92%
COc1ccc(NC(=O)c2ccccc2[N+](=O)[O-])cc1OC	105%
CCN(CC(=O)NCc1cccs1)C(=O)c1ccccc1F	98%
COc1ccc(NC(=O)c2c(SC)nsc2SC)cc1	110%
O=C(c1ccc(F)cc1)N1CCCC(c2nc(-c3cccs3)no2)C1 (stereo not given)	99%
COc1cc(/C=N/Nc2ccc(C)cc2)cc(Br)c1O	97%
O=C(CSc1ccsc1[N+](=O)[O-])N1CCCCC1	102%
O=C(CSc1ccccc1)Nc1ccc(C(=O)Nc2cccc(O)c2)cc1	75% (active)
COc1cc(/C=N/NC(=S)Nc2cccnc2)cc(OC)c1O	77% (active)
O=C(Nn1cnc2ccccc2c1=O)c1ccc([N+](=O)[O-])cc1Cl	96%
CCC/C(O)=C1\C(=O)CC(C)(C)CC1=Nc1ccccc1OC	125% [activator] (active)
CC(C)(C)c1ccc(C(=O)CSc2ncn[nH]2)cc1	105%
CC1=C(C(=O)N(C)C)C(c2ccccc2OC(F)F)NC(=O)N1 (stereo not given)	101%
